Screens: PubChem BioAssay, The Scripps Research Institute Molecular Screening Center
Compounds with a hit are over-represented: about 1.7% of the library has one in this group of screens.
EBNA-1 inh = blocks EBNA-1 binding to DNA; EBNA-1 DNA binding, fluorescence polarization; 300,000 compounds, 0.34% hits; inhibition, % at 14.8 µM; in the data active = inhibition above about 28%
PAD4 FP inh = blocks human protein arginine deiminase 4; inhibition, % at 6.36 µM; recombinant PAD4, RCA probe fluorescence polarization; Q9UM07; 330,000 compounds, 0.41% hits; AID 485272;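 active = percent inhibition above a cutoff equal to the mean of all tested compounds plus 3 SD, cut at about 15% in these data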
LYPLA2 inh = LYPLA2 (human) inhibition in PME1 counter-screen | recombinant LYPLA2, FP-Rh probe fluorescence polarization | inhibition, % at 5.9 µM | O95372 | 320,000 compounds, 0.38% hits;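 active = inhibition above the screen-wide mean plus 3 SD, limit set per campaign, cut at about 26% in these data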
GSTO1 inh = blocks human GSTO1 in RBBP9 counter-screen; P78417; recombinant GSTO1, activity-based probe fluorescence polarization; inhibition, % at 5.96 µM; 300,000 compounds, 1.1% hits;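 active = inhibition above the campaign mean inhibition plus 3 SD, cut at about 35% in these data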
ZTA DNA inh = ZTA (EBV) inhibition in EBNA-1 counter-screen. P03206. ZTA-DNA binding, fluorescence polarization. inhibition, % at 11 µM. 320,000 compounds, 0.15% hits; in the data active = inhibition above about 33%
LYPLA1 counter = counter-screen for PME1 inhibitors: inhibitors of human LYPLA1. 320,000 compounds, 0.16% hits. AID 2174. O75608. inhibition, % at 5.9 µM. recombinant LYPLA1, FP-Rh probe fluorescence polarization;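 active = inhibition above the mean of all tested compounds plus 3 SD, set per campaign, cut at about 14% in these data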;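 note: inhibitors block serine hydrolase probe labeling of LYPLA1 so polarization falls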
Target sequence (O75608 whole entry, looked up): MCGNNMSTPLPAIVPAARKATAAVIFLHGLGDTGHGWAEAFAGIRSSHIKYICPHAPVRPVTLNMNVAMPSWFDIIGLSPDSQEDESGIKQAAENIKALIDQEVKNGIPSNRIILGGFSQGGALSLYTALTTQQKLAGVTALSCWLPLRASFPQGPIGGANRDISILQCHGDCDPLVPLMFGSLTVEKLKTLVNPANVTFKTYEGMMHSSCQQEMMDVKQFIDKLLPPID
Large screens that a line does not name were inactive.

CCC(CC)C(=O)OCC(=O)NC12CC3CC(CC(C3)C1)C2	GSTO1 inh 37
COc1cc(C)cc(C(=O)O)c1C1=C(O)c2cccc(O)c2C(=O)C1=O	none
COc1cccc2cc(-c3ccnc(=S)[nH]3)oc12	PAD4 FP inh 45
O=C(CN1CCN(C(=O)c2ccco2)CC1)Nc1ccccc1-c1ccccc1	none
Cc1[nH]n(-c2ccc(Cl)cc2)c(=O)c1C(=O)c1ccccc1	none
NC(=O)c1cc(N)ccc1N1CCCCC1	none
COC(=O)[C@@H](NC(=O)c1ccc2c(c1)S(=O)(=O)c1ccccc1C2=O)C(C)C	none
Cc1cc(=O)oc(C)c1C(=O)OCC(=O)c1ccc(Br)cc1	none
Cc1ccccc1NC(=O)N1CCN(C/C=C/c2ccccc2)CC1	none
CCOC(=O)C(C)(C)N(Cc1ccc(Cl)cc1)S(=O)(=O)c1ccc(Cl)c([N+](=O)[O-])c1	GSTO1 inh 65
Cc1ccc(-c2nn(-c3ccccc3)cc2NC(=O)CCl)cc1	GSTO1 inh 69
C[C@@H]1O[C@@H](OC2C(O)C(OCCc3ccc(O)c(O)c3)OC(CO)C2OC(=O)/C=C/c2ccc(O)c(O)c2)[C@H](O)[C@H](O)[C@H]1O (stereo partly drawn)	GSTO1 inh 53.5
O=[N+]([O-])c1ccc(N2CCN(C(=S)NCc3ccc(Cl)cc3)CC2)cc1	LYPLA2 inh 27.6
CC1(C)C(/C=C/C=C/C=C/C=C2\N(CCCCS(=O)(=O)O)c3ccc4ccccc4c3C2(C)C)=[N+](CCCCS(=O)(=O)[O-])c2ccc3ccccc3c21	EBNA-1 inh 50.7, GSTO1 inh 41.2, ZTA DNA inh 60.9
COCCn1c(SCC(=O)NC2(C#N)CCCCC2)nc2ccccc2c1=O	none (no result: EBNA-1 inh, GSTO1 inh)
Cc1c(NS(=O)(=O)c2cc(C(=O)NCCN(C)C)ccc2Cl)c(=O)n(-c2ccccc2)n1C	GSTO1 inh 37
CCOc1ccc2c(c1)sc(N)[n+]2Cc1cc(C)cc2cccnc12	LYPLA2 inh 34.8
Cc1ccc(-n2nc(C)c(NC(=O)CCl)c2C)cc1	GSTO1 inh 84
COc1ccc(C(=O)Nc2ccc3[nH]ncc3c2)cc1OC	none
C[C@@H]1[C@H]2[C@@H](O[C@@H]3O[C@H](CO)[C@@H](O)[C@H](O)[C@H]3O)OC=C(C(=O)O)[C@H]2C[C@@H]1O	none
O=C(COC(=O)CNC(=O)C1CCCCC1)Nc1ccccc1Cl	none (no result: EBNA-1 inh, GSTO1 inh)
COC/C=C/C1=CC2=CC(=O)C(C)(OC(=O)C3CCCC3)C(=O)C2=CO1 (stereo not drawn)	none
CCN(CC(=O)Nc1ccc(NC(C)=O)cc1)C(=O)/C=C/c1ccc([N+](=O)[O-])cc1	none
COc1ccc(CCN2C(=S)N(C)C(=O)C2CC(=O)Nc2ccc(F)cc2)cc1 (stereo not drawn)	none
CC(C)(O)C#Cc1ccc(C(=O)N2CCN(c3ccc(Cl)cc3)CC2)cc1	none
O=C(O)CN1C(=O)C(=O)N(Cc2ccc(Cl)cc2Cl)C1=O	none
CC(=O)Nc1ccc(N(C(=O)Cn2nnc3ccccc32)C(C(=O)NC2CCCC2)c2ccc(O)c(O)c2)cc1 (stereo not drawn)	GSTO1 inh 42.7
Cc1cc(C)nc(/N=C(\N)Nc2ccc(OCc3ccccc3)cc2)n1	LYPLA2 inh 30.2
Cc1ccc(S(=O)(=O)Nc2c(Cl)c(Cl)c(O)c3ccccc23)cc1	GSTO1 inh 77
CCOC(=O)c1c2c(n(C)c1COC)C(=O)C(=O)c1ccc(Br)cc1-2	GSTO1 inh 56.2
Oc1[nH]c2ccccc2c1N=NC(=S)N1CCOCC1	GSTO1 inh 36
O=C(O)c1cc(O)c2c(c1)C(=O)c1cccc(O)c1C2=O	GSTO1 inh 50
Cc1ccc(S(=O)(=O)NCCC(=O)NCCc2ccc(S(N)(=O)=O)cc2)cc1C	none (no result: EBNA-1 inh, LYPLA2 inh, GSTO1 inh, ZTA DNA inh, LYPLA1 counter)
Cc1c(Cl)cccc1NS(=O)(=O)c1ccc2c(c1)C1C=CCC1C(c1ccc(C(=O)O)cc1)N2 (stereo not drawn)	none
[O-][n+]1c2c(nn1-c1ccccc1)/C(=N/O)CCC2	none
NC(=O)C1CC(=O)N(c2ccc(OCc3c(Cl)cccc3Cl)cc2)C1 (stereo not drawn)	none
COC(=O)C1C(O)C(C)C(O)C(C)(O)/C=C\C=C(/C)C(=O)Nc2c(C)c(OC(C)=O)c3c(c2O)C(=O)C(C)=C2OCOC(=C23)/C(C)=C/C(C)(O)C(O)C(C)C1O (stereo not drawn)	GSTO1 inh 58.7
N#C/C(C(=O)Nc1ccc(Cl)cc1)=C(/S)Nc1ccccc1	GSTO1 inh 52.2
Cc1cc(C)nc(Nc2cccc(C(F)(F)F)c2)n1	GSTO1 inh 36
COc1cccc2c1C(=O)C=C(C)C2=O	GSTO1 inh 39.9
Cn1nc(C(=O)OCC(=O)Nc2ccc(C(N)=O)cc2)c2ccccc2c1=O	none (no result: EBNA-1 inh, LYPLA2 inh, GSTO1 inh, ZTA DNA inh, LYPLA1 counter)
Cc1oc2c(C)c3oc(=O)c(CCC(=O)NCCCn4ccnc4)c(C)c3cc2c1C	none
CC[C@@]12C(=O)N(c3cccc(F)c3)C(=O)N1[C@H](c1ccc(Cl)cc1)[C@@H]1C(=O)N(C3CCCCC3)C(=O)[C@@H]12	none
O=C1COc2ccc(S(=O)(=O)NCc3ccccc3)cc2N1	GSTO1 inh 35.6
